Some test systems named below: SK-MEL-2 melanoma; EKVX NSCLC; SN12C renal; UO-31 renal; TK-10 renal; ACHN renal; CAKI-1 renal; A498 renal; CCRF-CEM leukemia; MOLT-4 leukemia; SR leukemia; RPMI-8226 leukemia; OVCAR-8 ovarian; OVCAR-5 ovarian; OVCAR-4 ovarian; SK-OV-3 ovarian; IGROV1 ovarian; OVCAR-3 ovarian; HS 578T breast; NCI/ADR-RES ovarian.
Holding throughout (experiment): NCI-60 one-dose screen, 48 h (100 = growth as untreated, 0 = no growth, -100 = all killed)
Common to all, as to conditions: 10 µM unless noted

The structures appear in SMILES notation. Values joined by “and” are separate entries in the source; they are usually repeats but may differ in a detail not shown here. Identical values can stand only once. The panel holds about 83,000 compounds, 20% with a hit somewhere; the sample as a whole holds those more often.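 Assay: single dose, 48 h. Readout: percent growth (0 = no net growth; negative = cell death). Active: <10.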 Active and inactive are the calls of the source.

Take `COc1ccc(SC2c3cc(OC)ccc3Oc3nc(N)c(C#N)c(N)c32)cc1` (stereo not given): the growth in the experiment with SK-MEL-2 melanoma is 94.5% (inactive); in the experiment with EKVX NSCLC, 76.3% (inactive); in the experiment with SN12C renal, 73.7% (inactive); with UO-31 renal it was 39.7% (inactive); with TK-10 renal it was 110% (inactive); with ACHN renal, 76.3% (inactive). Besides, the growth in the experiment with CAKI-1 renal was 79.1% (inactive); in the experiment on A498 renal, 107% (inactive); in the experiment with CCRF-CEM leukemia, 4.16% (active); in the experiment on MOLT-4 leukemia, 55.4% (inactive); in the experiment on SR leukemia, 29.5% (inactive); in the experiment on RPMI-8226 leukemia, 56.3% (inactive). For the same molecule, the growth is 87% (inactive) in the experiment on OVCAR-8 ovarian; 123% (inactive) in the experiment on OVCAR-5 ovarian; 105% (inactive) with OVCAR-4 ovarian; 113% (inactive) with SK-OV-3 ovarian; 21.9% (inactive) in the experiment on IGROV1 ovarian; 98.4% (inactive) in the experiment with OVCAR-3 ovarian. Also, the growth with HS 578T breast was 81% (inactive); in the experiment on NCI/ADR-RES ovarian, 91.1% (inactive).

On to `O=C(N=Nc1c(O)[nH]c2ccc(Cl)cc12)c1ccc2nc(-c3ccc(Cl)cc3)[nH]c2c1`, for which the growth in the experiment with SK-MEL-2 melanoma is 11.8% (inactive); in the experiment with EKVX NSCLC, 29.9% (inactive); in the experiment with SN12C renal, -10.4% (active); in the experiment with UO-31 renal it was 87.3% (inactive); in the experiment with TK-10 renal, 52.3% (inactive); in the experiment on ACHN renal, 73.4% (inactive). Moreover, the growth in the experiment with CAKI-1 renal is 82.8% (inactive); with A498 renal it was 47.8% (inactive); in the experiment with CCRF-CEM leukemia, 3.93% (active); with MOLT-4 leukemia, 6.71% (active); in the experiment with SR leukemia, 10.6% (inactive); in the experiment on RPMI-8226 leukemia, 77.8% (inactive). Further, the growth was -34.8% (active) in the experiment on OVCAR-8 ovarian; 36.2% (inactive) with OVCAR-5 ovarian; -3.41% (active) in the experiment with OVCAR-4 ovarian; 42% (inactive) in the experiment on SK-OV-3 ovarian; -11.1% (active) with IGROV1 ovarian; -5.16% (active) with OVCAR-3 ovarian. Moreover, the growth is 12.2% (inactive) in the experiment on HS 578T breast and 94.7% (inactive) in the experiment on NCI/ADR-RES ovarian.

In the case of `O=C1C=CC(=CC=C2N(Cc3ccc4ccccc4c3)c3ccccc3N2Cc2ccc3ccccc3c2)C=C1`, the growth in the experiment on SK-MEL-2 melanoma is -12.8% (active) and -12.7% (active); in the experiment with EKVX NSCLC it was 33.7% (inactive) and 32.9% (inactive); with SN12C renal, 6.94% (active) and 13.3% (inactive); in the experiment on UO-31 renal, 103% (inactive) and 98.5% (inactive); in the experiment with TK-10 renal it was 63.6% (inactive) and 74% (inactive); in the experiment with ACHN renal it was 77.2% (inactive) and 78.6% (inactive). Further, the growth is 77.6% (inactive) and 70.8% (inactive) in the experiment on CAKI-1 renal; 106% (inactive) and 109% (inactive) with A498 renal; 21.7% (inactive) and 10.9% (inactive) in the experiment on CCRF-CEM leukemia; 22.5% (inactive) and 17.6% (inactive) with MOLT-4 leukemia; 3.48% (active) in the experiment on SR leukemia; -5.25% (active) and -13.4% (active) in the experiment with RPMI-8226 leukemia. The growth in the experiment on OVCAR-8 ovarian is 20.2% (inactive) and 24.9% (inactive); in the experiment with OVCAR-5 ovarian, 36.6% (inactive) and 47.2% (inactive); with OVCAR-4 ovarian, 37.9% (inactive) and 27.6% (inactive); with SK-OV-3 ovarian it was 13.4% (inactive) and 46.4% (inactive); in the experiment with IGROV1 ovarian, 7.62% (active) and 29.5% (inactive); with OVCAR-3 ovarian, 24.2% (inactive) and -1.46% (active). Besides, the growth in the experiment on HS 578T breast was 52.3% (inactive) and 32.6% (inactive); in the experiment on NCI/ADR-RES ovarian it was 104% (inactive) and 102% (inactive).

Regarding `COc1ccc(C2=NN(C(=O)[C@H]3[C@@H](c4ccco4)c4sc(=O)[nH]c4S[C@@H]3C)C(c3ccc4ccccc4c3)C2)cc1` (stereo not given in full), the growth in the experiment with SK-MEL-2 melanoma is 32.3% (inactive); in the experiment on EKVX NSCLC, 23.2% (inactive); with SN12C renal it was 39% (inactive); in the experiment with UO-31 renal, 19.5% (inactive); in the experiment on TK-10 renal, 50.4% (inactive); in the experiment with ACHN renal, 16% (inactive). Besides, the growth is 20.7% (inactive) with CAKI-1 renal; 102% (inactive) in the experiment on A498 renal; 6.09% (active) with CCRF-CEM leukemia; 12% (inactive) in the experiment with MOLT-4 leukemia; 24.8% (inactive) in the experiment on SR leukemia; 8.59% (active) with RPMI-8226 leukemia. The growth in the experiment on OVCAR-8 ovarian is 28% (inactive); with OVCAR-5 ovarian it was 42.9% (inactive); with OVCAR-4 ovarian, 49.2% (inactive); in the experiment on SK-OV-3 ovarian it was 84.6% (inactive); in the experiment on IGROV1 ovarian, 45.6% (inactive); with OVCAR-3 ovarian, 31% (inactive). For the same molecule, the growth is 29.6% (inactive) in the experiment on HS 578T breast and 26.7% (inactive) with NCI/ADR-RES ovarian.

In the case of `CC(C)C[C@H](NC(=O)CNC(=O)C[C@H]1O[C@@H]2OC3(C)CC[C@H]4[C@H](C)CC[C@@H]([C@H]1C)[C@@]24O3)B(O)O`, the growth was -61.9% (active) in the experiment with SK-MEL-2 melanoma; 27.3% (inactive) in the experiment on EKVX NSCLC; -39.2% (active) in the experiment on SN12C renal; 10.5% (inactive) in the experiment with UO-31 renal; 12.1% (inactive) in the experiment with TK-10 renal; 6.33% (active) in the experiment with ACHN renal. Further, the growth is 15.8% (inactive) in the experiment with CAKI-1 renal; 21.1% (inactive) in the experiment on A498 renal; -12.4% (active) with CCRF-CEM leukemia; 7.31% (active) in the experiment with MOLT-4 leukemia; 9.06% (active) with SR leukemia; -11% (active) with RPMI-8226 leukemia. For the same molecule, the growth in the experiment on OVCAR-8 ovarian was 4.17% (active); with OVCAR-5 ovarian it was -32.6% (active); in the experiment on OVCAR-4 ovarian, 18.9% (inactive); with SK-OV-3 ovarian it was 25.7% (inactive); in the experiment with IGROV1 ovarian, 10.7% (inactive); with OVCAR-3 ovarian, -33.1% (active). Further, the results for the growth in the experiment with HS 578T breast and with NCI/ADR-RES ovarian were -5.03% (active) and 92.6% (inactive), respectively.

For the molecule `COc1ccc(NC(=O)N/N=C/c2c[nH]c3ccccc23)cc1`, the growth in the experiment with SK-MEL-2 melanoma is -10.7% (active); in the experiment with EKVX NSCLC, 43.1% (inactive); in the experiment with SN12C renal, 34.4% (inactive); in the experiment on UO-31 renal, 40.3% (inactive); with TK-10 renal, 74.4% (inactive); in the experiment with ACHN renal it was 51.1% (inactive). Besides, the growth was 44% (inactive) in the experiment with CAKI-1 renal; 85.5% (inactive) with A498 renal; 21% (inactive) in the experiment on CCRF-CEM leukemia; 20.5% (inactive) with MOLT-4 leukemia; 23.4% (inactive) in the experiment with SR leukemia; 24.9% (inactive) in the experiment with RPMI-8226 leukemia. Also, the growth was 20.5% (inactive) in the experiment with OVCAR-8 ovarian; 37.4% (inactive) in the experiment on OVCAR-5 ovarian; 69.9% (inactive) in the experiment with OVCAR-4 ovarian; 37.5% (inactive) in the experiment with SK-OV-3 ovarian; 40.8% (inactive) in the experiment with IGROV1 ovarian; -34.1% (active) in the experiment with OVCAR-3 ovarian. Moreover, the growth is 27.1% (inactive) in the experiment with HS 578T breast and 15.3% (inactive) with NCI/ADR-RES ovarian.

The values above are taken from PubChem BioAssay (NCI).
